Test results from ChEMBL document CHEMBL3988442, “University of Dundee, Small-Polar-MMV Screening Library” (2021).
Screen size: about 48,000 compounds; about 13,000 (27%) showed an effect of 50% or more. Some of the results follow.

system: Wolbachia pipientis; assay: Anti-Wolbachia Cell-Based Screen; assay type: functional; parameters: scale not given: in the data most compounds retested in dose-response had high values; conditions: 5 µM

SMILES | Percent Effect
O=C(Cc1ccc(F)cc1)NCCNc1cc(N2CCCC2)cnn1 | 105.1%
Cc1cnn(C2CCCN(C(=O)C3=NN(C)C(=O)CC3)C2)c1 (centres undefined) | 5.956%
CC(=O)N1CCCN(Cc2nnc(C(C)(C)C)o2)CC1 | -4.735%
CCOC(=O)C1CCN(C(=O)CN2CCCC2c2ccccc2C)CC1 (centres undefined) | -25.1%
CN(C)Cc1cc(C2CCCN(S(=O)(=O)c3cccc(Cl)c3)C2)nn1C (centres undefined) | 157.3%
COc1ccc(-c2cn(CCn3c(C)cc(C)nc3=O)nn2)cn1 | 13.66%
COCCCOc1ccc(C(=O)N(Cc2cnn(C)c2)C(C)C)cn1 | 5.983%
COc1ccc(CCCC(=O)N2CCCC(n3cncn3)C2)cc1 (centres undefined) | -28.74%
Cc1nccn1CCCN1CCCC(c2nccn2C)C1 (centres undefined) | 103.4%
CC(C)Cc1cn(C2CCN(C(C)CCn3cccn3)CC2)nn1 (centres undefined) | 2.161%
Cc1cnc(Cn2cc(-c3cccc(C(C)N(C)C)c3)nn2)cn1 (centres undefined) | -24.3%
CC(C)N1[C@H](CN2CCCC2)C[C@@H]2CN(Cc3cnn(C)c3)CC[C@@H]21 | 1.544%
COc1cccc2c1OCC(CNC(=O)CSc1nc(N)n[nH]1)C2 (centres undefined) | -2.891%
Cc1ccc(C(=O)N2CCc3ncc(Cn4cccn4)n3CC2)cn1 | 106.9%
Cc1ccccc1OC(C(=O)N1CCC2(CC1)CN(C)C(=O)O2)C(C)C (centres undefined) | -8.932%
Cc1ccc2nc(CN(C)Cc3ccc(C)o3)cc(=O)n2c1 | 4.444%
Cc1ncccc1OC1(C(=O)NCCNc2ccccc2)CCNCC1 | -10.51%
COc1cc2nc3n(c(=O)c2cc1OC)CCN(C(C)=O)CC3 | -0.7868%
CC(C)NC(=O)CCNC(=O)c1c(Br)c2ccccc2n1C | 2.193%
CC(C)[C@H]1CN(C(=O)CO)C[C@@H]1N(C)C | 109.8%
Cc1ccc(NCc2cncc3c2CCN(Cc2ccccn2)C3)nn1.Cl.Cl | 108.9%
CC(=O)N1N=C(c2cccs2)OC1C(=O)NCCc1cccc(Cl)c1 (centres undefined) | 135.3%
Cn1c(C2CC2)nc2cc(NC(=O)C3CC=CC3)ccc21 | -5.037%

SMILES | Percent Effect
CCC[C@@H]1CN(Cc2c[nH]c(CC3CCCC3)n2)C[C@H]1C(=O)O | -10.74%
Brc1cccc(-c2noc(CN3CCOCC3)n2)c1 | 107.1%
O=C(NCC1(N2CCOCC2)CCSC1)Nc1ccc(F)cc1 (centres undefined) | -9.419%
CC(=O)N1CCC(Oc2ccc(C#N)cn2)CC1 | -7.335%
CNc1nc(C2CCCN2C(C)=O)nc2c1CN(C1CCCC1)CC2 (centres undefined) | 121.2%
CCNC(=O)NC[C@H]1COCc2nc3cc(OC)ccc3n21 | 0.3029%
Cc1ccc2c(c1)OC(C)(C)CC2NC(=O)C1CCN(S(C)(=O)=O)CC1 (centres undefined) | -7.671%
Cc1ccc(-c2nc(CN3CCN(S(=O)(=O)N(C)C)CC3)cs2)o1 | 2.093%
COc1ccc(C(C)NC(=O)Cn2ccc(=O)n(C)c2=O)cc1F (centres undefined) | 127.2%
O=C(O)c1cc(S(=O)(=O)Nc2ccc(Cl)cc2)cc2c1OCCO2 | -1.351%
COc1ccccc1OCCCN1CCNC1=O | 93.18%
CC(=O)NCCCNCc1cc(F)ccc1Br | 10.59%
Cc1ccc(CN2CC[C@H]3C[C@@H](c4nc(C5CC5)cs4)O[C@@H]3C2)o1 | -2.385%
Cc1ccc(F)cc1-n1c(CN(C)S(C)(=O)=O)n[nH]c1=O | 117.3%
COCC1c2nnn(CC3CC3)c2CCN1C(=O)c1ccncn1 (centres undefined) | -7.229%
NC(=O)CN1CCCC1c1ccccc1Br (centres undefined) | -4.067%
O=C(c1cscn1)N1CC[C@@H]2[C@@H]1CCN2c1ccccn1 | -2.894%
COc1ccc(C(=O)NCc2cccnc2N2CCOCC2)o1 | -8.247%
Cc1cnn(CC2CN(Cc3nc4ccccc4s3)CCO2)c1 (centres undefined) | 112.2%
Cc1cccc(CN2C(=O)CO[C@@H]3CN(CCO)C[C@H]32)c1.O=C(O)C(F)(F)F | 23.75%
Cc1csc(C(C)(C)NCCNS(C)(=O)=O)n1 | -2.878%
CC(C)N1CCN(C)CC1c1nnc2ccc(C(=O)N3CCCC3)cn12 (centres undefined) | -1.369%
CCN(C)S(=O)(=O)N[C@H]1CN(c2ccc(F)cn2)C[C@@H]1C(C)C | 1.28%

SMILES | Percent Effect
Cc1nonc1C1CCCN1C(=O)c1cc2n(n1)CCCNC2 (centres undefined) | -3.031%
O=C(O)C(F)(F)F.O=C(c1ccoc1)N1CCO[C@]2(CCC[C@H]2COCc2cccnc2)C1 | 1.703%
CC(=O)NCC(=O)N1Cc2nc(COCc3csc(C)n3)oc2C1 | 5.619%
COCC(=O)N1CCN(S(=O)(=O)c2cccs2)[C@H]2CS(=O)(=O)C[C@H]21 | 101.1%
CN(CC1(CO)CCCC1)C(=O)c1cc(COc2ccccc2F)[nH]n1 | 101.7%
Cc1ccc(CN2CCc3ncnc(-c4ccc(F)cc4)c3CC2)o1.O=C(O)C(F)(F)F | -0.3748%
CCN1CC(C(=O)N2CCN(c3nsc4ccccc34)CC2)CCC1=O (centres undefined) | 116.3%
CC(C)(C)OC(=O)NCC1CCCCN1Cc1ccccn1 (centres undefined) | 1.475%
CCCN(C(=O)CS(=O)(=O)c1ccccc1)c1cccc(C)c1 | -28.2%
Cn1ccnc1CN(CCCO)CC(F)(F)F | -6.784%
CC(C)Oc1ccc(CSc2nnc(CN3CCCC3=O)o2)cc1 | -8.061%
O=C(N1CCC(O)(C(F)(F)F)C1)C1(c2cccc(Cl)c2)CC1 (centres undefined) | -4.685%
CC(C)(C)NC(=O)Cn1cc(C(N)=O)c(-c2ccccc2)n1 | 6.588%
CN1CC2(CCN(C(=O)C3CCC3)CC2)COc2ccccc2S1(=O)=O | 97.81%
CNS(=O)(=O)CC1CCCN1c1ccccn1 (centres undefined) | -17.04%
N#Cc1ccccc1CN1C[C@@H]2CC[C@H](C1)N(Cc1cscn1)C2=O | -11.1%
CN1CCc2onc(CNc3ncccn3)c2C1.O=C(O)C(F)(F)F.O=C(O)C(F)(F)F | -12.85%
CCCNC(=O)CSCc1ccc(S(=O)(=O)N(C)C)o1 | -0.4398%
CCCc1nnc(NCCc2noc(C3CCC3)n2)o1 | 108%
O=C(CN1CCCC1CC(=O)c1ccccc1)NCc1ccccn1 (centres undefined) | 107.5%
Cc1ccc(-n2nnc(C(=O)Nc3cc(C)nn3C)c2C2CC2)cc1 | -15.14%
Cc1cc2n(n1)CC(CNCc1ccc(-n3cccn3)nc1)CN2 (centres undefined) | -3.824%
FC(F)(F)c1ccnc(N2CCCN(Cc3ccccn3)CC2)n1 | 100.8%
